Measurements published in publication PMC7862700, “An all-to-all approach to the identification of sequence-specific readers for epigenetic DNA modifications on cytosine”.

How the values were obtained:
Assay in all cases: DAPPL (digital affinity profiling via proximity ligation, sequencing); 10 mM Tris-HCl pH 7.5, 50 mM NaCl, 1 mM DTT, 4% glycerol, room temperature, 30 min; GST-TFs on glutathione beads, 16-mer random dsDNA library, 0.1% formaldehyde crosslink after washing; high values mean tight binding
FEV = target: T1, FEV (Homo sapiens, UniProt Q99581 1-238); settings: protein: recombinant; tags: N-terminal GST; dsDNA, one strand shown
T1 sequence: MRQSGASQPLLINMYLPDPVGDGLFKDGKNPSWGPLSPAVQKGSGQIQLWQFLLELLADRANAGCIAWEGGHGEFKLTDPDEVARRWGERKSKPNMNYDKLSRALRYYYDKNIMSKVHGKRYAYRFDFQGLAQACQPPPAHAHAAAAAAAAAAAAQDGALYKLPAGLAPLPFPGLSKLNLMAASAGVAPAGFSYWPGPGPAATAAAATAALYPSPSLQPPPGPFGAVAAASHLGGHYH
Method in brief: (§1)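 Yeast served to express human transcription factors as GST fusions, which were then captured on glutathione beads and labelled with DNA barcodes. Pooled with a tag-only sample, they were incubated with 200 nmole of a 16-mer random double-stranded DNA library for 30 min at room temperature in Tris/NaCl/DTT/glycerol buffer, washed, crosslinked with 0.1% formaldehyde, ligated by proximity, amplified by PCR and sequenced. Dividing each hexamer's read frequency for a factor by its frequency for the tag-only sample gives the binding signal.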

ETV5 = ETV5 (Homo sapiens, UniProt P41161 1-510); settings: protein: recombinant; tags: N-terminal GST; dsDNA, one strand shown
Chain of ETV5 (P41161 whole entry): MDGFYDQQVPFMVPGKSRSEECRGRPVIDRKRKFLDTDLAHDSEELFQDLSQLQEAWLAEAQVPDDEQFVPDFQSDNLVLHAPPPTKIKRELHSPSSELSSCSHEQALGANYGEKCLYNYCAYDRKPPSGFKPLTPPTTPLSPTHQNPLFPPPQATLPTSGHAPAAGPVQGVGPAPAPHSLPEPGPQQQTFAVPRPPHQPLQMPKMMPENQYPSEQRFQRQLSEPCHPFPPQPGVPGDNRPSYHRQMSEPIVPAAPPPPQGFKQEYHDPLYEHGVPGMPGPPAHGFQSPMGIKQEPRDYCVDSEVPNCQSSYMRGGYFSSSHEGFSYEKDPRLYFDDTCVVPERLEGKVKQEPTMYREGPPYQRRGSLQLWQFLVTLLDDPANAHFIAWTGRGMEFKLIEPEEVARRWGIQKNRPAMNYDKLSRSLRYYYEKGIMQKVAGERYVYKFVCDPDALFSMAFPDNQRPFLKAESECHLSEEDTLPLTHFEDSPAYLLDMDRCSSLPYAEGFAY
Method in brief: as §1

HSF1 = HSF1 (Homo sapiens, UniProt Q00613 1-529); settings: protein: recombinant; tags: N-terminal GST; chain copies: 3; dsDNA, one strand shown
Chain of HSF1 (Q00613 whole entry): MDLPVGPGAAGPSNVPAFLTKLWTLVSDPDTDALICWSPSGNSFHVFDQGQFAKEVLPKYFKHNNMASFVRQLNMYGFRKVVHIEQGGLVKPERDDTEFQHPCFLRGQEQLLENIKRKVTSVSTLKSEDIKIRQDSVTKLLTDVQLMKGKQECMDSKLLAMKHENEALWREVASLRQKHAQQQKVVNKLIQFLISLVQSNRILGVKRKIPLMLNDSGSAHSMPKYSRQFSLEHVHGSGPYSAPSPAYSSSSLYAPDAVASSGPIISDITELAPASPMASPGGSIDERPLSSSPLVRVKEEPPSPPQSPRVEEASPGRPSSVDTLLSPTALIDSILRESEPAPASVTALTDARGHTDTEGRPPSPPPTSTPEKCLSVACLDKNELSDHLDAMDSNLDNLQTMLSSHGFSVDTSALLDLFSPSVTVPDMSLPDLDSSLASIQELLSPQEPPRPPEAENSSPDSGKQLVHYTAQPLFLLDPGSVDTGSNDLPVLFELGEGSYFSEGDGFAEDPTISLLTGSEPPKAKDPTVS
Method in brief: as §1

SPIC = target: T2, SPIC (Homo sapiens, UniProt Q8N5J4 1-248); settings: protein: recombinant; tags: N-terminal GST; dsDNA, one strand shown
T2 sequence: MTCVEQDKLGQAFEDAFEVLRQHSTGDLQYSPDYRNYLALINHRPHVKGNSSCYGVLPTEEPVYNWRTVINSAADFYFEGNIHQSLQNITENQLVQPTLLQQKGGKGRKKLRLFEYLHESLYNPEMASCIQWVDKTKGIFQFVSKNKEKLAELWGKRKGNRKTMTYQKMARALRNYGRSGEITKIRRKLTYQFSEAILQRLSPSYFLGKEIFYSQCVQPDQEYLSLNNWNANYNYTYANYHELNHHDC
Method in brief: as §1

ELF4 = ELF4 (Homo sapiens, UniProt Q99607 1-663); settings: protein: recombinant; tags: N-terminal GST; dsDNA, one strand shown
Chain of ELF4 (Q99607 whole entry): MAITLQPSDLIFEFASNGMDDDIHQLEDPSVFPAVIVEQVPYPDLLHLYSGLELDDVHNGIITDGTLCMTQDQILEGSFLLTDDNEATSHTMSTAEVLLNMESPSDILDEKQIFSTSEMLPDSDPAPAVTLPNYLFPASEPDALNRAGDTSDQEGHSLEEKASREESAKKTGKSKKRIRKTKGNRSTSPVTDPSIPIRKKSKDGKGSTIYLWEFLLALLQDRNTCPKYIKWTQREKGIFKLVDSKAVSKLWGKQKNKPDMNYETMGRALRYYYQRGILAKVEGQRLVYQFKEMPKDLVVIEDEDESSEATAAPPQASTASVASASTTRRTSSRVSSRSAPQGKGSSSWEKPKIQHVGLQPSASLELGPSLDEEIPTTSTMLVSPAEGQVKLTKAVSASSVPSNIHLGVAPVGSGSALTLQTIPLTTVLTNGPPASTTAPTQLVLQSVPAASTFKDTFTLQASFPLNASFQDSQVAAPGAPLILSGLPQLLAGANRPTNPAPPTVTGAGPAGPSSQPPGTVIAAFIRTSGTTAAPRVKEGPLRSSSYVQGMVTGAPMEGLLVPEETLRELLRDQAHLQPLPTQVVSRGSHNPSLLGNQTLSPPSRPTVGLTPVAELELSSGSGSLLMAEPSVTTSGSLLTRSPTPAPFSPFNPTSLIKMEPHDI
Method in brief: as §1

ELK4 = target: T3, ELK4 (Homo sapiens, UniProt P28324-2 1-405); settings: protein: recombinant; tags: N-terminal GST; dsDNA, one strand shown
T3 sequence: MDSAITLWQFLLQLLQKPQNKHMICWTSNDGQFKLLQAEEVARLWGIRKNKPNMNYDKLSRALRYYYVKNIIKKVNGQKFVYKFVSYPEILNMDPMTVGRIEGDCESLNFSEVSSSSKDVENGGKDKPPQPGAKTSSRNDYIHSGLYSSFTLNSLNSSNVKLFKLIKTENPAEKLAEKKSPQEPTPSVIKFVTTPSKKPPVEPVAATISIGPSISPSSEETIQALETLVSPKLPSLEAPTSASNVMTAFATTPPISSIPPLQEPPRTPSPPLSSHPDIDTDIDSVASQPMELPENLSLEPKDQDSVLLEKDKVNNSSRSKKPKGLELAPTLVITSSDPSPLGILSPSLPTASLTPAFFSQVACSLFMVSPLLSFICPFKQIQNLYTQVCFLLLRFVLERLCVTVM
Method in brief: as §1

ETV2 = target: T4, ETV2 (Homo sapiens, UniProt O00321 1-342); settings: protein: recombinant; tags: N-terminal GST; dsDNA, one strand shown
T4 sequence: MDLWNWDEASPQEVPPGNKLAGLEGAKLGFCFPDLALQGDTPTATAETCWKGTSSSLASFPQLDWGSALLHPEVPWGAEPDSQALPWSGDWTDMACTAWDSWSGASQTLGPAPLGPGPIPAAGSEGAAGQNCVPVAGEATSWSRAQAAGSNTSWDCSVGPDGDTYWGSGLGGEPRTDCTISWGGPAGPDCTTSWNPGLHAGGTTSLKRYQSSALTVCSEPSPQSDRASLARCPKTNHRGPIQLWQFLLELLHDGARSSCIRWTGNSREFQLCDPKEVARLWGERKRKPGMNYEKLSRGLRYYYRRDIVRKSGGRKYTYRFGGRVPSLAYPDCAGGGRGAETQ
Method in brief: as §1

ELF3 = target: T5, ELF3 (Homo sapiens, UniProt P78545 1-371); settings: protein: recombinant; tags: N-terminal GST; dsDNA, one strand shown
T5 sequence: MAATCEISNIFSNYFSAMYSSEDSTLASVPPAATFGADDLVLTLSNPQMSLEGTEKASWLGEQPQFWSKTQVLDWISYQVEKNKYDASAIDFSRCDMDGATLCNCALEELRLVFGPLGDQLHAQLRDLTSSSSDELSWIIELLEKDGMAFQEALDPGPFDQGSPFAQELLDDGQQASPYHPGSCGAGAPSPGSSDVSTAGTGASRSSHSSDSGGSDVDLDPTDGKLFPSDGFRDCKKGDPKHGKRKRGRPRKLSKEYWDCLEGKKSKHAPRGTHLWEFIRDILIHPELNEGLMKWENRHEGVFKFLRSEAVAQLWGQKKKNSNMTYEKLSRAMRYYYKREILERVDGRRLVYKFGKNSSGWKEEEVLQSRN
Method in brief: as §1

CRX = CRX (Homo sapiens, UniProt O43186 1-299); settings: protein: recombinant; tags: N-terminal GST; dsDNA, one strand shown
Chain of CRX (O43186 whole entry): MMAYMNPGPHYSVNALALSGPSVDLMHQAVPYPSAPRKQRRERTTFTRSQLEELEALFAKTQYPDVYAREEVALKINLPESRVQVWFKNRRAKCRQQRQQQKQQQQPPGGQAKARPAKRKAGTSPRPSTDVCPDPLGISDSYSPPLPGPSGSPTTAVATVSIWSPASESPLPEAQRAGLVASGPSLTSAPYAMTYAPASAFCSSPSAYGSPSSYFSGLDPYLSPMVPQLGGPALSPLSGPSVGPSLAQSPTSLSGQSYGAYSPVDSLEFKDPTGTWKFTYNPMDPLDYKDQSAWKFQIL
Method in brief: as §1

ETV1 = ETV1 (Homo sapiens, UniProt P50549 1-477); settings: protein: recombinant; tags: N-terminal GST; dsDNA, one strand shown
Chain of ETV1 (P50549 whole entry): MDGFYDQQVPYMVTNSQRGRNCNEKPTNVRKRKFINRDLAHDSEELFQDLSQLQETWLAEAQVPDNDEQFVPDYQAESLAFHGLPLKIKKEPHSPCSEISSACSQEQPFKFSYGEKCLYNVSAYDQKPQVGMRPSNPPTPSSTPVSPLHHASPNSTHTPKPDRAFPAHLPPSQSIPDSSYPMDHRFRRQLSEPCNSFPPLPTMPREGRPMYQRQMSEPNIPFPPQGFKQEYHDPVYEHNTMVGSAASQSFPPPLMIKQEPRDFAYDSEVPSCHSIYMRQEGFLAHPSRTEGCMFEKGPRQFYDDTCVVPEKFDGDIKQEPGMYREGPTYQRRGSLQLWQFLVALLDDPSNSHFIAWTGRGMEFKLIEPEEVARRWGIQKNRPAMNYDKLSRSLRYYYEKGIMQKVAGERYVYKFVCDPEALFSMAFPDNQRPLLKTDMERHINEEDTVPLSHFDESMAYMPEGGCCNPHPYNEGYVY
Method in brief: as §1

ERF = target: T6, ERF (Homo sapiens, UniProt P50548 1-548); settings: protein: recombinant; tags: N-terminal GST; dsDNA, one strand shown
T6 sequence: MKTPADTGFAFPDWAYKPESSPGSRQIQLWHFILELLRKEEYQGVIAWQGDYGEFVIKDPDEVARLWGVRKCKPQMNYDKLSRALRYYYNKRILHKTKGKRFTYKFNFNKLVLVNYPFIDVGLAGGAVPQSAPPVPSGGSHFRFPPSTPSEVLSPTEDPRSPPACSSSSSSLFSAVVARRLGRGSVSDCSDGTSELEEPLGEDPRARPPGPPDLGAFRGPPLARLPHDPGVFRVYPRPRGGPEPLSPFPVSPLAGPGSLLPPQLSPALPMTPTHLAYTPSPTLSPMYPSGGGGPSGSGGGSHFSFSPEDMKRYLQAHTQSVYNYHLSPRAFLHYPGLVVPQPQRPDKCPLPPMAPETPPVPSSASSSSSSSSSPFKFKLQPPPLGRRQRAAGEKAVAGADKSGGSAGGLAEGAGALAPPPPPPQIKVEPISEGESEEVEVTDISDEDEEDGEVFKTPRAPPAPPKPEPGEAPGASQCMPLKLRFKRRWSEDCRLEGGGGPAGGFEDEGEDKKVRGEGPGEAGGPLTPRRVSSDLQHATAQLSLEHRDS
Method in brief: as §1

ETV3L = target: T7, ETV3L (Homo sapiens, UniProt Q6ZN32 1-361); settings: protein: recombinant; tags: N-terminal GST; dsDNA, one strand shown
T7 sequence: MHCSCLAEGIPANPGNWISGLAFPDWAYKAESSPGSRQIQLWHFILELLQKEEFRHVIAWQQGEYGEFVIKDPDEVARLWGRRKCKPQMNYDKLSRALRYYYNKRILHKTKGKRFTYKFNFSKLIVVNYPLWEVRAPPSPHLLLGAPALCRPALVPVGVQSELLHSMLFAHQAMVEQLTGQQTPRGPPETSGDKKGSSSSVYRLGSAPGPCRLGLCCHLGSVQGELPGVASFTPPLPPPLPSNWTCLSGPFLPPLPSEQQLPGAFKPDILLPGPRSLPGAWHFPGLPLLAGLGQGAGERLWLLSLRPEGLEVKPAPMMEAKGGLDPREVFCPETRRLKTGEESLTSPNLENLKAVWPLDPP
Method in brief: as §1

ETS2 = target: T8, ETS2 (Homo sapiens, UniProt P15036 1-469); settings: protein: recombinant; tags: N-terminal GST; dsDNA, one strand shown
T8 sequence: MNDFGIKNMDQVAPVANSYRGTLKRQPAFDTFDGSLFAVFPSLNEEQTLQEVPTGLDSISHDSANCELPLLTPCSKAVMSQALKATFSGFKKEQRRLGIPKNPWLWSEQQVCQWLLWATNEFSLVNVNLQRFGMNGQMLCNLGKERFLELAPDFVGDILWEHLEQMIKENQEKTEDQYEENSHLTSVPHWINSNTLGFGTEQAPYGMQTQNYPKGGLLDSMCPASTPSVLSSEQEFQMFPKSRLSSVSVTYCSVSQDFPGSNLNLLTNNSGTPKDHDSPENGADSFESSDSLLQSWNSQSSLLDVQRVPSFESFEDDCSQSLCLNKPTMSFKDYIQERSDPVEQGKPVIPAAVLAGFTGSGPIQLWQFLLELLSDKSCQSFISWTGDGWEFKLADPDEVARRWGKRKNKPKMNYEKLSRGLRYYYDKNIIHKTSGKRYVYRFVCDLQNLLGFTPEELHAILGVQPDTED
Method in brief: as §1

SPDEF = target: T9, SPDEF (Homo sapiens, UniProt O95238 1-335); settings: protein: recombinant; tags: N-terminal GST; dsDNA, one strand shown
T9 sequence: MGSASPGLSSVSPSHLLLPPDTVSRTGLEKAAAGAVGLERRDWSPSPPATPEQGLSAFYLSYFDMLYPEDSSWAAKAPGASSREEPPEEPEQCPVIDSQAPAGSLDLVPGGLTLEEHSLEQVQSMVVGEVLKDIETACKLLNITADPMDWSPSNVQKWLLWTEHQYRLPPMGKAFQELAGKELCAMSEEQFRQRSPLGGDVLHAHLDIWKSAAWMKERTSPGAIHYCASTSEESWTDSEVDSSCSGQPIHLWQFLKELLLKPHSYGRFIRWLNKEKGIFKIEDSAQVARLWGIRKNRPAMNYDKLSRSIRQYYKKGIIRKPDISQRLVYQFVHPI
Method in brief: as §1

ETV7 = target: T10, ETV7 (Homo sapiens, UniProt Q9Y603 1-341); settings: protein: recombinant; tags: N-terminal GST; dsDNA, one strand shown
T10 sequence: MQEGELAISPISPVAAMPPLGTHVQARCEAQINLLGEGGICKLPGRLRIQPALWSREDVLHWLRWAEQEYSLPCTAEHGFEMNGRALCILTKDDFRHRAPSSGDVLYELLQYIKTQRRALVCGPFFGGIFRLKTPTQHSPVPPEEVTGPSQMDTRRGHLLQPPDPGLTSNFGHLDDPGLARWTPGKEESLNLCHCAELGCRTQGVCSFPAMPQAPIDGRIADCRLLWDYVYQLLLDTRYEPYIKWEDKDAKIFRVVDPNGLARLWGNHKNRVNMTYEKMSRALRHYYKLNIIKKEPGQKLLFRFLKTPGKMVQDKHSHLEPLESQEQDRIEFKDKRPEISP
Method in brief: as §1

ELF5 = target: T11, ELF5 (Homo sapiens, UniProt Q9UKW6-2 1-255); settings: protein: recombinant; tags: N-terminal GST; dsDNA, one strand shown
T11 sequence: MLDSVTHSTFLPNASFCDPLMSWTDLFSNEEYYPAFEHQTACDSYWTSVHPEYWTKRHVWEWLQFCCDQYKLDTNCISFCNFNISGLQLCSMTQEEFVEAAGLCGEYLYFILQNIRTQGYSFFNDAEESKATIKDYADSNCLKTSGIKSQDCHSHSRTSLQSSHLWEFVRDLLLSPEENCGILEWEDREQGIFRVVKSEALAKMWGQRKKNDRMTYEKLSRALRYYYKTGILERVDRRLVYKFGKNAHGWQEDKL
Method in brief: as §1

ETV3 = target: T12, ETV3 (Homo sapiens, UniProt P41162-2 1-143); settings: protein: recombinant; tags: N-terminal GST; dsDNA, one strand shown
T12 sequence: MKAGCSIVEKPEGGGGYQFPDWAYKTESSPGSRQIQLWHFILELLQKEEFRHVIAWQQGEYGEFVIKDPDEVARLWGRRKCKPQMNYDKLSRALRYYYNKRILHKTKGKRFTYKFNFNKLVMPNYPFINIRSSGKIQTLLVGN
Method in brief: as §1

ETV6 = ETV6 (Homo sapiens, UniProt P41212 1-452); settings: protein: recombinant; tags: N-terminal GST; dsDNA, one strand shown
Chain of ETV6 (P41212 whole entry): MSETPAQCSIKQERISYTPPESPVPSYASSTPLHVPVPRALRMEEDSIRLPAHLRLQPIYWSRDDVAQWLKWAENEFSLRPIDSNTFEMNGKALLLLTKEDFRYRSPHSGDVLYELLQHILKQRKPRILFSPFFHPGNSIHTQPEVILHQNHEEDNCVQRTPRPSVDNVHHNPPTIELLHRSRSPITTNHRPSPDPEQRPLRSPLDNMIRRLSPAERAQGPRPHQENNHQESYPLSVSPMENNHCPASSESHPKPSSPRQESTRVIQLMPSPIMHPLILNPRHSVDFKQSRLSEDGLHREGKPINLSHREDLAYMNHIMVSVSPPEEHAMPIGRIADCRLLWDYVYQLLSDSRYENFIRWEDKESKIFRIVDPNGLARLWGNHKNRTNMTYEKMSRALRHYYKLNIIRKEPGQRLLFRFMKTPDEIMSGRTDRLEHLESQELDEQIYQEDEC
Method in brief: as §1

Sequence: ACTTAT
- binding signal (FEV): 1.34 fold enrichment (6-mer frequency, TF over GST control)
- binding signal (ETV5): 1.32 fold enrichment (6-mer frequency, TF over GST control)
- binding signal (HSF1): 1.73 fold enrichment (6-mer frequency, TF over GST control)
- binding signal (SPIC): 1.5 fold enrichment (6-mer frequency, TF over GST control)
- binding signal (ELF4): 1.35 fold enrichment (6-mer frequency, TF over GST control)
- binding signal (ELK4): 1.53 fold enrichment (6-mer frequency, TF over GST control)
- binding signal (ETV2): 1.35 fold enrichment (6-mer frequency, TF over GST control)
- binding signal (ELF3): 1.27 fold enrichment (6-mer frequency, TF over GST control)
- binding signal (CRX): 2.2 fold enrichment (6-mer frequency, TF over GST control)
- binding signal (ETV1): 1.42 fold enrichment (6-mer frequency, TF over GST control)
- binding signal (ERF): 1.39 fold enrichment (6-mer frequency, TF over GST control)
- binding signal (ETV3L): 1.34 fold enrichment (6-mer frequency, TF over GST control)
- binding signal (ETS2): 1.36 fold enrichment (6-mer frequency, TF over GST control)
- binding signal (SPDEF): 1.4 fold enrichment (6-mer frequency, TF over GST control)
- binding signal (ETV7): 1.21 fold enrichment (6-mer frequency, TF over GST control)
- binding signal (ELF5): 1.38 fold enrichment (6-mer frequency, TF over GST control)
- binding signal (ETV3): 1.35 fold enrichment (6-mer frequency, TF over GST control)
- binding signal (ETV6): 1.27 fold enrichment (6-mer frequency, TF over GST control)
